The values that follow come from PubChem BioAssay (EPA / NIEHS).

Results filed as inconclusive are left out. Calls of active or inactive are those of the source. How the source made its calls, unless noted: active means hit-call score of the fitted dose curve at least 0.9, where 1 is the maximum; inconclusive means response in the unintended direction; inactive means score below 0.9.

Experiment [1] has as its target human Retinoic Acid Receptor gamma (RARg), RARG (gene 5916) (UniProt P13631). Nature of the experiment: ATG_RARg_TRANS: Attagene TRANS-FACTORIAL HepG2 Assay for human Retinoic Acid Receptor gamma (RARg) (AID 2283009). A digest of the protocol:
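Transactivation of exogenous RARg-Gal4 fusion measured as reporter transcript induction after 24 h in transfected HepG2 cells. RNA reverse-transcribed, amplified, fluorescently labeled and resolved by capillary electrophoresis; increase relative to DMSO.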

Read-out in experiment [2]: Pselectin, SELP (gene 6403)
Put plainly: BSK_4H_Pselectin: BioMAP Diversity Plus: 4H Assay for Pselectin Biomarker Activity (AID 2283026; active means hit-call score of the fitted dose curve at least 0.9, where 1 is the maximum; inactive means score below 0.9). As to conditions: primary human endothelial cells (HUVEC); actives raise or lower the signal. The essentials: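 ELISA of surface P-selectin on HUVEC, 24 h after dosing, with parallel SRB staining (0.1% after 10% TCA fixation, 560 nm) for overt cytotoxicity. Activity fitted in both directions relative to DMSO.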

Read-out in experiment [3]: Macrophage colony-stimulating factor (MCSF), CSF1 (gene 1435)
Put plainly: BSK_CASM3C_MCSF: BioMAP Diversity Plus: CASM3C Assay for Macrophage colony-stimulating factor (MCSF) Biomarker Activity (AID 2283044; active means hit-call score of the fitted dose curve at least 0.9, where 1 is the maximum; inactive means score below 0.9;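 further: M-CSF protein amount quantified by ELISA after 24 h exposure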). The following applies: primary human coronary artery smooth muscle cells; actives raise or lower the signal.

Read-out in experiment [4]: Low-density lipoprotein receptor (LDLR), LDLR (gene 3949)
Nature of the experiment: BSK_CASM3C_LDLR: BioMAP Diversity Plus: CASM3C Assay for Low-density lipoprotein receptor (LDLR) Biomarker Activity (AID 2283045; active means hit-call score of the fitted dose curve at least 0.9, where 1 is the maximum; inactive means score below 0.9;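 further: LDLR protein level on the cell surface quantified by ELISA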). The following applies: primary human coronary artery smooth muscle cells; actives raise or lower the signal.

Read-out in experiment [5]: serum amyloid A (SAA), SAA1 (gene 6288)
Nature of the experiment: BSK_CASM3C_SAA: BioMAP Diversity Plus: CASM3C Assay for serum amyloid A (SAA) Biomarker Activity (AID 2283049; active means hit-call score of the fitted dose curve at least 0.9, where 1 is the maximum; inactive means score below 0.9;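 further: SAA protein level quantified by ELISA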). As to conditions: primary human coronary artery smooth muscle cells; actives raise or lower the signal.

Read-out in experiment [6]: Interferon-gamma inducible Protein 10 (IP10), CXCL10 (gene 3627)
Put plainly: BSK_hDFCGF_IP10: BioMAP Diversity Plus: hDFCGF Assay for Interferon-gamma inducible Protein 10 (IP10) Biomarker Activity (AID 2283053; active means hit-call score of the fitted dose curve at least 0.9, where 1 is the maximum; inactive means score below 0.9). As to conditions: primary human foreskin fibroblasts; actives raise or lower the signal. The essentials: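 ELISA quantification of IP-10 after a 24 h chemical exposure of human dermal foreskin fibroblast primary cultures. Both increases and decreases versus DMSO fitted.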

Read-out in experiment [7]: Vascular cell adhesion molecule 1 (VCAM1), VCAM1 (gene 7412)
Put plainly: BSK_CASM3C_VCAM1: BioMAP Diversity Plus: CASM3C Assay for Vascular cell adhesion molecule 1 (VCAM1) Biomarker Activity (AID 2283055; active means hit-call score of the fitted dose curve at least 0.9, where 1 is the maximum; inactive means score below 0.9;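 further: VCAM-1 protein level quantified by ELISA on the cells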). As to conditions: primary human coronary artery smooth muscle cells; actives raise or lower the signal.

Read-out in experiment [8]: Macrophage colony-stimulating factor (MCSF), CSF1 (gene 1435)
Nature of the experiment: BSK_hDFCGF_MCSF: BioMAP Diversity Plus: hDFCGF Assay for Macrophage colony-stimulating factor (MCSF) Biomarker Activity (AID 2283060; active means hit-call score of the fitted dose curve at least 0.9, where 1 is the maximum; inactive means score below 0.9). As to conditions: AC50: primary human foreskin fibroblasts, actives raise or lower the signal unless noted; outcome: primary human foreskin fibroblasts, actives raise or lower the signal unless noted. A digest of the protocol: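 Primary human foreskin fibroblasts dosed with chemical; 24 h later, M-CSF quantified by ELISA; curves fitted in both directions vs DMSO negative control.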

Read-out in experiment [9]: Monokine induced gamma interferon (MIG), CXCL9 (gene 4283)
Nature of the experiment: BSK_hDFCGF_MIG: BioMAP Diversity Plus: hDFCGF Assay for Monokine induced gamma interferon (MIG) Biomarker Activity (AID 2283063; active means hit-call score of the fitted dose curve at least 0.9, where 1 is the maximum; inactive means score below 0.9). The following applies: primary human foreskin fibroblasts; actives raise or lower the signal. The essentials: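 Chemicals were added to primary human foreskin fibroblast cultures, which were sampled 24 h later. MIG levels were then quantified by ELISA and responses fitted in both directions relative to DMSO.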

Experiment [10] deals with Estrogen-related receptor gamma (Homo sapiens) (UniProt P62508). Nature of the experiment: ATG_ERRg_TRANS: Attagene TRANS-FACTORIAL HepG2 Assay for human Estrogen-Related Receptor gamma (ERRg) (AID 2282977).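 Further: hits increase reporter signal over DMSO so potencies reflect activators.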 As to conditions: HepG2 Attagene TRANS reporter, ERRg transactivation. The essentials: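 Exogenous NR-Gal4 chimera activity measured as reporter transcript induction after 24 h in transiently transfected HepG2 cells. RNA reverse-transcribed, PCR-amplified, 6-FAM-labelled and resolved by capillary electrophoresis; increase over DMSO baseline.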

The target in experiment [11] is Steroid hormone receptor ERR1 (Homo sapiens) (UniProt P11474). Put plainly: ATG_ERRa_TRANS: Attagene TRANS-FACTORIAL HepG2 Assay for human Estrogen-Related Receptor alpha (ERRa) (AID 2282971). As to conditions: HepG2 Attagene TRANS reporter, ERRa transactivation. The essentials: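 Reporter transcript induction was quantified by RT-PCR and capillary electrophoresis of FAM-labelled, HpaI-cut products after 24 h treatment of HepG2 cells carrying transiently transfected GAL4-UAS reporter units and an exogenous ERRa-Gal4 fusion; activity scored as increase over DMSO.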

Experiment [12] is described as follows: ATG_ERE_CIS: Attagene CIS-FACTORIAL HepG2 Assay for Estrogen Response Element (ERE) (AID 2282940; active means hit-call score of the fitted dose curve at least 0.9, where 1 is the maximum; inactive means score below 0.9). As to conditions: HepG2 ERE cis-reporter, Attagene RNA transcript; actives raise or lower the signal. A digest of the protocol:
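Cells used were human hepatoma HepG2, transfected with multiple reporter transcription units under cis-regulatory promoters. Reporter mRNA, read 24 h post-dosing via fluorescent RT-PCR products on capillary electrophoresis, was fitted bidirectionally relative to DMSO.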

For experiment [13], the target named is Nuclear receptor subfamily 4 group A member 2 (Homo sapiens) (UniProt P43354). Put plainly: ATG_NURR1_TRANS: Attagene TRANS-FACTORIAL HepG2 Assay for human Nuclear Receptor Related Protein 1 (NURR1) (AID 2282985). The following applies: HepG2 Attagene TRANS reporter, mRNA readout. A digest of the protocol:
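Reporter transcript induction, measured by RT-PCR with fluorescent labelling, HpaI digestion and capillary electrophoresis, after 24 hr dosing of human HepG2 cells transiently expressing an exogenous NR-Gal4 fusion with GAL4-UAS-driven reporters; DMSO as baseline.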

Experiment [14] has as its target Estrogen receptor beta (Homo sapiens) (UniProt Q92731). Put plainly: OT_ER_ERbERb_0480: Odyssey Thera (OT) 8-hour HEK293T Protein-Complementation Assay for Estrogen Receptor-beta/-beta Homodimer (AID 2283357).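 Further: active means signal gain over DMSO baseline.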 A digest of the protocol: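 ER-beta LBD homodimer PCA stably expressed in HEK293T; 8 h compound exposure, then formaldehyde fixation and Draq5 staining. Gain in nuclear/cytoplasmic fluorescence intensity versus DMSO vehicle, read on laser scanning cytometer.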

For experiment [15] the target is unchanged. Put plainly: OT_ER_ERbERb_1440: Odyssey Thera (OT) 24-hour HEK293T Protein-Complementation Assay for Estrogen Receptor-beta/-beta Homodimer (AID 2283380).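 Further: scored as signal increase over DMSO baseline for both agonists and antagonists.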 The essentials: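 Fluorescence increase, nuclear for agonists or whole-cell for antagonists, relative to DMSO vehicle, quantified by laser scanning cytometer after fixation and Draq5 staining. Readout from 24 h treatment of HEK293T cells carrying complementation-paired ER beta LBD (aa 310-547).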

Experiment [16] deals with Retinoic acid receptor RXR-alpha (Homo sapiens) (UniProt P19793). Put plainly: OT_NURR1_NURR1RXRa_1440: Odyssey Thera (OT) 24-hour HEK293T Protein Complementation Assay for Nurr1/retinoid X receptor (RXR) (AID 2283386). The essentials:
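Gain in fluorescence, fitted relative to DMSO, reflects Nurr1–RXRα association in HEK293T cells after 24 h dosing. Bait and prey are each linked to a reporter-protein fragment that reassembles on interaction.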

A short description of experiment [17]: ACEA_AR_antagonist_AUC_viability: ACEA Biosciences xCELLigence Real-Time Cell Analysis on Androgen Receptor Antagonism for Viability (AID 2283776).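 Further: 22Rv1 human prostate cancer cells growing on impedance electrode plates; area under impedance growth curve at 80 h after dosing as viability; hits lower the growth signal relative to DMSO meaning cytotoxicity.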 A digest of the protocol: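 Real-time electrical impedance tracks 22Rv1 proliferation after continuous compound exposure (top 100 uM final, 1:4 steps, 8 concentrations). The 80 h area-under-curve serves as the cytotoxicity readout relative to DMSO.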

Experiment [18] can be described thus: ACEA_AR_agonist_AUC_viability: ACEA Biosciences xCELLigence Real-Time Cell Analysis on Androgen Receptor Agonism for Viability (AID 2283775).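 On AC50: viability read 80 hours after compound addition.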 The essentials: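 22Rv1 cells; impedance growth kinetics; 8-pt 1:4 dilutions from 100 uM top final, ≤0.5% DMSO; n = 2; 80 h read; AUC viability, loss-of-signal vs DMSO.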
Experiment [19] in a line: CCTE_Harrill_HTTr_CellCount_MCF7: CCTE's Cell Proliferation Assessment for the High-Throughput Transcriptomics (HTTr) Platform, Harrill Lab (AID 2284012).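 Further: cells exposed to compound for six hours; intended direction is loss of nuclei count meaning fewer cells.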 A digest of the protocol: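 Cell count from high-content imaging of Hoechst-labeled nuclei serves as viability/growth readout. Chemicals were applied to MCF-7 cells in eight concentrations for six hours, with fitting in both directions relative to DMSO.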

human Retinoic Acid Receptor gamma (RARg), RARG (gene 5916), sequence (P13631 whole entry, looked up, the tested form may be a part): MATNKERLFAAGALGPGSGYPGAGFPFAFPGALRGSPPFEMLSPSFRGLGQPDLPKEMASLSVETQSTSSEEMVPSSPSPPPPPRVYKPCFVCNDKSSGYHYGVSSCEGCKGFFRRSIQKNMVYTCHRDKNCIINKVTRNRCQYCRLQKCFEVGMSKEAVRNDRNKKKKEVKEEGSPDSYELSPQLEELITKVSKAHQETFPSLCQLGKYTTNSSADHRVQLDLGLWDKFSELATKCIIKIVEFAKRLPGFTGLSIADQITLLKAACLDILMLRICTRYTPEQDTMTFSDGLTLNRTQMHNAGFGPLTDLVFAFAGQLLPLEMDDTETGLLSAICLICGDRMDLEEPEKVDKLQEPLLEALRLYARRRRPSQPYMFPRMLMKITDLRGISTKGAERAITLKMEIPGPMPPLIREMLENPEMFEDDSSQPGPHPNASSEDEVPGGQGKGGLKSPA
Nuclear receptor subfamily 4 group A member 2 (Homo sapiens), sequence (P43354 whole entry, looked up, the tested form may be a part): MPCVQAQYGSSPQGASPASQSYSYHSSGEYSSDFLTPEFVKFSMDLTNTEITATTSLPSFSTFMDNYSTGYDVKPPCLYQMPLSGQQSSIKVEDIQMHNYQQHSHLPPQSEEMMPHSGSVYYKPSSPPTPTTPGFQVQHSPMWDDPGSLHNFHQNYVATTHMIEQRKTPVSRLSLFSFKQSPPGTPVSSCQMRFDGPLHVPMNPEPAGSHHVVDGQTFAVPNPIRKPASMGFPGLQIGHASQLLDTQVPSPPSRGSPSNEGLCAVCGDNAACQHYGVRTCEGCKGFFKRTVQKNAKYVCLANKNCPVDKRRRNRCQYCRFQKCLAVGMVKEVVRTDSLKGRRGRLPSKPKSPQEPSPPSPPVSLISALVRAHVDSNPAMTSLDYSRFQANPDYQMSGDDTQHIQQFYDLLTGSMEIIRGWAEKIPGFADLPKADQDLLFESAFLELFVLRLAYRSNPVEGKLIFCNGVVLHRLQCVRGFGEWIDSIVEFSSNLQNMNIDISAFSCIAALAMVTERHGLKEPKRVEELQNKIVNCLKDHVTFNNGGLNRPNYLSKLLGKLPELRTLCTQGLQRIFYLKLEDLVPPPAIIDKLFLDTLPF
Estrogen receptor beta (Homo sapiens), sequence (Q92731 whole entry, looked up, the tested form may be a part): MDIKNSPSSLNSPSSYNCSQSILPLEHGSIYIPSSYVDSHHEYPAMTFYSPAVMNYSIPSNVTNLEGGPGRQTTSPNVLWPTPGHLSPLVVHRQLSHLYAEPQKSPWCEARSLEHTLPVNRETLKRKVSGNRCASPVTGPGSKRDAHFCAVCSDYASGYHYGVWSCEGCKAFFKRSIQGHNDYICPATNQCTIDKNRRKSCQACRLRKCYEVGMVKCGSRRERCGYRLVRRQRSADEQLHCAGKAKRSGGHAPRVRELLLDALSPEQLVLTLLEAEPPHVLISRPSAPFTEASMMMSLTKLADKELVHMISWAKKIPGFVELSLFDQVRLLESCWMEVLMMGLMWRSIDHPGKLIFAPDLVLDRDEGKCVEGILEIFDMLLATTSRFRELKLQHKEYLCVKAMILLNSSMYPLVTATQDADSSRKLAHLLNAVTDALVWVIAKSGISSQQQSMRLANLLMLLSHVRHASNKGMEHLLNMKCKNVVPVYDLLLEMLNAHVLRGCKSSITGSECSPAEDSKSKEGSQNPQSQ
Steroid hormone receptor ERR1 (Homo sapiens), sequence (P11474 whole entry, looked up, the tested form may be a part): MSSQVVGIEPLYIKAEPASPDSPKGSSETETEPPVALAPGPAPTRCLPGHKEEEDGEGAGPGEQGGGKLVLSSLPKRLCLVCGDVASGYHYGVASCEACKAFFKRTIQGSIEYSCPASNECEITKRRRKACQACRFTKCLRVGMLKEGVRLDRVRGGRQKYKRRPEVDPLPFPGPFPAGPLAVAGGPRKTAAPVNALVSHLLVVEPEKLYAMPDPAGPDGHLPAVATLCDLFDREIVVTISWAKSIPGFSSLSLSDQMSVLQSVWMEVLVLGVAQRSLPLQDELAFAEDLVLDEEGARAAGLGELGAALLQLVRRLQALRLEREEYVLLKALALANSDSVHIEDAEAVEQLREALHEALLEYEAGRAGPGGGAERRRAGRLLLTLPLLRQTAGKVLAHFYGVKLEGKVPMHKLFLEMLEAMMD
Estrogen-related receptor gamma (Homo sapiens), sequence (P62508 whole entry, looked up, the tested form may be a part): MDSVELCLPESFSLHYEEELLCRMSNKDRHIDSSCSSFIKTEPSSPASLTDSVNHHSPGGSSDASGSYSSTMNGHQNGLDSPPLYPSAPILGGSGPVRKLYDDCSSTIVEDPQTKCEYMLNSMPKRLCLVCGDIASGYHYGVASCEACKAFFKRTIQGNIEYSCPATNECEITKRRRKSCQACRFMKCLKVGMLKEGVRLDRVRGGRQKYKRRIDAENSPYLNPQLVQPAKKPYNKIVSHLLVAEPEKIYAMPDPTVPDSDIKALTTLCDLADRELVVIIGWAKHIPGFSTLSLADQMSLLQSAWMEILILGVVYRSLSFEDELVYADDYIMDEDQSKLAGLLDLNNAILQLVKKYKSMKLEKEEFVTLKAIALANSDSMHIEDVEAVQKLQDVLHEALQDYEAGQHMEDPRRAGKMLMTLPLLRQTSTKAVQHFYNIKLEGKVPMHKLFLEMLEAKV
Retinoic acid receptor RXR-alpha (Homo sapiens), sequence (P19793 whole entry, looked up, the tested form may be a part): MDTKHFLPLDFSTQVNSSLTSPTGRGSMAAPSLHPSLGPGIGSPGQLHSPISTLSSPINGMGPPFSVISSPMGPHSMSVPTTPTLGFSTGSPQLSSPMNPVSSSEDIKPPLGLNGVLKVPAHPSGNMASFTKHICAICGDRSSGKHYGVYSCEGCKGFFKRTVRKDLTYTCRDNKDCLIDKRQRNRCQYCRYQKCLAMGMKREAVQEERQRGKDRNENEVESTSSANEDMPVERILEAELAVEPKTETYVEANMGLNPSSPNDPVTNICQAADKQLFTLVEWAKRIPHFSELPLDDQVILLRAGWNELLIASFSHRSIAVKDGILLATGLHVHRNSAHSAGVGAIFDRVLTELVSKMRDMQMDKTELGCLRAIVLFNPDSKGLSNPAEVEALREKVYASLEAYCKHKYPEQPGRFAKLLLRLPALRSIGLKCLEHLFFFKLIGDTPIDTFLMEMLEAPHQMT

With `CCCCCCC(O)CCCCCCCCCCC(=O)OC` (stereo unspecified), the result in experiment [1], in [2], in experiment [3], in experiment [4], in experiment [5] and in [6] was inactive. Further, the outcome in [7], in experiment [8] and in [9] was inactive.

`CC(C)=CCOC(=O)c1ccccc1`: the call in experiment [10] was inactive.

`CCCCCCCC#N`: the compound was called inactive in [11] and in experiment [1].

Regarding `CC=CC(=O)O`, the result in experiment [11], in [10] and in experiment [1] was inactive.

`CCC(C)NC(N)=O` (stereo unspecified): the result in experiment [12] and in experiment [13] was inactive.

For orientation: AC50 means the midpoint of the concentration-response curve, whichever way the signal moves. For the compound `c1ccc2c(c1)Oc1ccccc1S2`, in [12], the concentration at half-maximal activity (AC50) is 63.7 µM (active).

In the case of `COCCCN`, in experiment [12], the outcome was inactive.

As for `CCCCCCC1CCCC(=O)O1` (stereo unspecified), in [11], the result was inactive.

Regarding `COC(=O)/C=C\C(=O)OC`, the result in experiment [11], in [10], in experiment [13], in experiment [2], in experiment [3] and in [4] was inactive. Besides, the result in [5], in [6], in experiment [8] and in experiment [9] was inactive. Moreover, the AC50 in [7] is 20 µM (active).

As to `Clc1ccc(Sc2cc(Cl)c(Cl)cc2Cl)cc1`, the compound was called inactive in [13].

For `OCCOCCOCCOCCOCCO`, the compound was called inactive in experiment [11].

Turning to `Cc1cc2nc3c(=O)[nH]c(=O)nc-3n(C[C@H](O)[C@H](O)[C@H](O)CO)c2cc1C`, the values for the concentration at half-maximal activity (AC50) in experiment [14], in experiment [15] and in experiment [16] were 11.8 µM (active), 24.1 µM (active) and 11 µM (active), respectively. For the same compound, the result in experiment [17] was inactive.

For the compound `CCOC(=O)CC(=O)OCC`, the result in experiment [1], in experiment [16] and in experiment [18] was inactive.

With `Cc1cc(O)cc(C)c1Cl`, the compound was called inactive in [13], in experiment [1], in experiment [16] and in experiment [19]. Moreover, the AC50 in [14] is 25 µM (active); in experiment [15], 31.6 µM (active); in [18] it was 3.98 µM (active); in [17], 8.88 µM (active).

On to `CCCc1c(OCCCCc2nn[nH]n2)ccc(C(C)=O)c1O`, for which the call in [12] and in [19] was inactive. Further, the AC50 in [13] is 50.4 µM (active).

As to `CCC(=O)OCc1ccc(OC)cc1`, the compound was classed as inactive in [1].

For `CCCCNC(N)=O`, in experiment [11], the call was inactive.

Consider `CC(=O)OC(C)(C)Cc1ccccc1`, for which the compound was called inactive in experiment [13], in experiment [18] and in experiment [17].
